Compound activity: PubChem, National Center for Advancing Translational Sciences (NCATS)
The list is not random: actives were taken first. Their share in the collection is about 0.58%.
Eya2 inh: Eya2 (human) phosphatase inhibition; 330,000 tested, 0.006% active; Potency, µM (top dose mostly 76.9 µM), without a hit: at the highest dose activity, negative = inhibition, actives largely listed as inhibitors; recombinant Eya2, OMFP fluorescence dephosphorylation (OMFP is methylfluorescein phosphate); note: potency is the fitted concentration of half-maximal effect; % is set by controls: 0 for no effect and ±100 for the full control effect
Target sequence (O00167 whole entry, looked up): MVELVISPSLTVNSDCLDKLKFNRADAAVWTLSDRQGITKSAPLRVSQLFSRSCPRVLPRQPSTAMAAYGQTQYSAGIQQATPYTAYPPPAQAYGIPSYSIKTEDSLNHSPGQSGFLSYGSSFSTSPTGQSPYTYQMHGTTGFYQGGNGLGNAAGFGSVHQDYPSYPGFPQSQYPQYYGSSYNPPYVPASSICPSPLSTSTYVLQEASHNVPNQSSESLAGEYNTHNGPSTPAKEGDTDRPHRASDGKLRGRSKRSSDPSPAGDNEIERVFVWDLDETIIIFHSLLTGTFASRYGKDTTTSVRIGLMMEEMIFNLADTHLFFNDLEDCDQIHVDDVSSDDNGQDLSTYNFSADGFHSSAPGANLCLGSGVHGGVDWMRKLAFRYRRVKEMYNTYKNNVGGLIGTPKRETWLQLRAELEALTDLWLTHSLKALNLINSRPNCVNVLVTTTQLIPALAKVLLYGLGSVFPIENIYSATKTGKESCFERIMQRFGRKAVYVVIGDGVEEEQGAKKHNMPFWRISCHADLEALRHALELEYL
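Eya2 (0.2 uM) preincubated 10 min at ambient with compound, then OMFP substrate added at 50 uM; 10 min reaction in 50 mM HEPES pH 7.5, 50 mM NaCl, 5 uM MgCl2, 0.05% BSA, 1 mM DTT. Fluorescence read at Ex 485/Em 525 nm.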
CtBP-E1A inh: blocks the CtBP interaction with E1A. AlphaScreen GST-E1A/His-CtBP binding, 1536-well; stronger effect = lower value. activity change, % (concentration not given with the values). 340,000 tested, 0.49% active. AID 651724; in the data active = activity change below about -65%; inconclusive = mostly about -30% to -63%; note: % is set by controls: 0 for no effect and ±100 for the full control effect
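Homogeneous bead-based format: GST-tagged E1A captured on glutathione donor beads, His-tagged CtBP on nickel acceptor beads; compounds precede bead addition by 2 h at 37 °C.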
GRP78 ERSR act: ER stress response induction in glioma; U87-MG GRP78 promoter luciferase reporter, 16 h; Potency, µM, without a hit: at the highest dose activation, usual class: activators; 420,000 tested, 0.02% active; AID 602332; note: potency is the fitted concentration of half-maximal effect; series mostly up to about 76 µM; % of control where 0% means no effect; nearly all actives have a fitted effect of over 35% in size
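Stably transfected U87-MG glioma cells carrying a GRP78-based luciferase sensor; 16 h compound incubation. Luminescence end-point read 10 min after Bright-Glo addition at room temperature.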
Six1-Eya2 blk: Six1/Eya2 interaction inhibition | 360,000 tested, 0.56% active | Q15475+O00167 | AlphaScreen GST-Six1/His-Eya2 binding, biochemical; stronger effect = lower value | activity change, % (no concentration beside the values); in the data active = activity change below about -65%; inconclusive = mostly about -30% to -63%; note: % is set by controls: 0 for no effect and ±100 for the full control effect
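Compounds are tested against tagged Six1 and Eya2 proteins bridged by glutathione donor and nickel acceptor beads; after a one-hour incubation at 37 °C without light, AlphaScreen emission is recorded.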
An asterisk follows results filed as active; ? = inconclusive; . = not tested or not shown. Unless noted, calls come from the whole dose curve; as a rule, active = well fitted curve in the direction sought with a large enough effect; inconclusive = small, poorly fitted or top-dose-only effect, or another doubt; inactive = no such curve, though single readings can be large; an effect the other way counts as inactive or inconclusive.

SMILES	Eya2 inh	CtBP-E1A inh	GRP78 ERSR act	Six1-Eya2 blk
CCN1/C(=C2\C(=O)N(C)C(=S)N2C)C=Cc2ccccc21	-19%	-23	-3%	?
COCCNC(=S)N/N=C/c1ccccc1C(=O)O	11%	1	-7%	4
CN(CC(=O)Nc1cccc(F)c1)C(=O)c1ccc(COc2ccccc2)cc1	-22%	-9	4%	-70*
CCOC(=O)c1cnc(-n2[nH]c(C)c(Cc3ccccc3)c2=O)[nH]c1=O	3%	-92*	1%	-82*
O=C(Oc1ccc(C(=S)N2CCOCC2)cc1)c1ccc([N+](=O)[O-])cc1	1%	.	-4%	-83*
Clc1ccc(-n2cccc2CN2CCc3nnc(Cc4ccccc4)n3CC2)nc1	.	.	-7%	.
CCC1C(=O)NCCN1Cc1ccc2c(c1)CN(Cc1cccn1-c1ccc(Cl)cn1)CCO2 (centres undefined)	.	.	-3%	.
COc1cccc(N=Nc2ccc3ccccc3c2O)c1	1%	.	-4%	-82*
CCN1C(=O)/C(=C2\C=Cc3ccccc3N2CC)OC1=S	.	3	3%	-6
CC1CN(CCC(=O)N2CCCC(C(=O)c3nccn3C)C2)Cc2cc(Cl)ccc2O1 (centres undefined)	.	.	-6%	.
COc1ccc(C(=O)N/N=C(\C)c2ccccn2)cc1OC	-1%	-93*	-3%	-89*
COc1ccc(CC(=O)NNC(=O)c2ccccn2)cc1	8%	-74*	4%	?
Cc1ccc2nc(NC(=O)c3ccccn3)sc2c1	-7%	?	-11%	-73*
CCN(CC)S(=O)(=O)c1cccc(C(=O)N/N=C/c2ccccn2)c1	11%	-23	3%	-73*
Cc1ccc(O)c(N=Nc2nccs2)c1	-8%	?	-3%	-71*
COc1cc(=O)n2c(c1C(=O)NCc1ccsc1)CCN(Cc1nc3ccccc3[nH]1)CC2	.	.	0%	.
COc1cc(/C=N/N(C)C2=NS(=O)(=O)c3ccccc32)cc(OC)c1OC	12%	-92*	-3%	-83*
COCC1=C(C(=O)OC(C)OC(=O)OC(C)C)N2C(=O)C(NC(=O)/C(=N/OC)c3csc(N)n3)[C@H]2SC1 (some centres undefined)	.	.	-3%	.
COc1cccc(/C=N\NC(=O)C2C(=O)NCC2c2ccccc2)c1O (centres undefined)	-2%	-90*	-4%	-86*
CCN(CC)c1ccc(Nc2nc(N3CCOCC3)c3ccccc3n2)cc1	-12%	-78*	7%	-81*
O=c1c2c(-c3ccccc3)csc2ncn1/N=C/c1cccc([N+](=O)[O-])c1O	3%	-72*	-1%	?
O=C(N/N=C/c1cc(Br)ccc1O)c1ccccc1Cl	-7%	-79*	-2%	-88*
CCN(CC)c1ccc(/C=N/NC(=O)CNC(=O)C2COc3ccccc3O2)c(O)c1 (centres undefined)	1%	?	2%	-70*
O=C(CN1Cc2ccccc2OC(c2ccsc2)C1)NCC1OCCc2ccccc21 (centres undefined)	.	.	-2%	.
Cc1cc(CNC(=O)c2cnn(-c3ncc4c(n3)-c3ccccc3CCC4)c2C2CC2)on1	.	.	-3%	.
SMILES	Eya2 inh	CtBP-E1A inh	GRP78 ERSR act	Six1-Eya2 blk
CCC(=O)NC(c1ccc(OC)c(OC)c1)c1cc(Cl)c2cccnc2c1O (centres undefined)	2%	-85*	-8%	-82*
CCN(CC)C(=O)c1sc2nc(-c3ccccn3)[nH]c(=O)c2c1C	.	-88*	3%	-90*
C/C(=N/NC(=O)c1ccc(C(C)(C)C)cc1)c1ccccn1	.	-1	-1%	-88*
COc1ccccc1C(NC(C)=O)c1cc(Cl)c2cccnc2c1O (centres undefined)	5%	?	-1%	?
O=c1cc[nH]c2c1ccc1c(=O)cc[nH]c12	0%	-86*	-3%	-75*
CCCC(=O)NC(c1ccc(C)cc1)c1ccc2cccnc2c1O (centres undefined)	3%	-90*	-2%	-66*
O=C(CSCC(=O)NN=Cc1ccccc1O)NN=Cc1ccccc1O	.	-4	-1%	-83*
O=C(NN=C1CCC(=NNC(=O)c2ccccn2)CC1)c1ccccn1	7%	-75*	-6%	-67*
O=C(COc1ccc(Cl)cc1)NNC(=O)c1ccccn1	12%	?	-4%	?
Cc1cc(C(=O)NCc2nc(-c3ccccc3NC(=O)C3CCCO3)oc2C)nc(C)n1 (centres undefined)	.	.	-6%	.
O=C(c1cc2ccccc2[nH]1)c1cc2cc(O)ccc2[nH]1	.	.	-3%	.
Cc1cc(NC(=O)CSc2nnc(-c3ccco3)o2)no1	.	-90*	-7%	-74*
O=C(CNS(=O)(=O)c1ccc([N+](=O)[O-])cc1)N/N=C/c1ccc(O)cc1O	3%	?	3%	-73*
CC(C)CCNC(=O)Cc1ccc(Nc2nc(=S)[nH]c3ccccc23)cc1	-2%	19	4%	-86*
Cc1ccn2c(Nc3ccccc3)c(-c3ccccn3)nc2c1	-18%	-78*	-5%	-74*
COc1cc(N=c2oc3c(C)ncc(CO)c3cc2C(N)=O)cc(OC)c1OC	-22%	0	2%	-79*
O=C(O)CNC(=O)CC1S/C(=N/N=C/c2ccccc2O)NC1=O (centres undefined)	?	.	-5%	-16
CCCC(=O)NC(c1ccc(Cl)cc1Cl)c1ccc2cccnc2c1O (centres undefined)	0%	-73*	-8%	?
Cc1ccccc1NC(=O)CSc1nn2c(=O)c(C)nnc2s1	-6%	-92*	-2%	-84*
O=C(/C=C/c1ccccc1)Oc1cccc2cccnc12	5%	.	0%	-73*
COc1cc2[nH]c(=S)nc(NCCc3ccc(S(N)(=O)=O)cc3)c2cc1OC	3%	-90*	-6%	-90*
C/C(=N\NC(=O)Cc1csc(N2CCOCC2)n1)c1ccccc1	6%	-1	-2%	-3
O=[N+]([O-])c1ccccc1/C=C/C=N/Nc1nc(N2CCCCC2)nc(N2CCCCC2)n1	1%	2	-1%	1
CN1CC(c2ccccn2)C2(SC(=S)N(Cc3ccccc3)C2=O)C12C(=O)Nc1ccccc12 (centres undefined)	4%	-76*	-1%	-76*
C[C@@H]1CN(Cc2ccc3c(c2)CN(Cc2coc4ccccc4c2=O)CCO3)C[C@H](C)O1	.	.	0%	.
SMILES	Eya2 inh	CtBP-E1A inh	GRP78 ERSR act	Six1-Eya2 blk
Cc1cc(NS(=O)(=O)c2ccc(Nc3nc(-c4ccc(C)c(C)c4)cs3)cc2)no1	-9%	-5	-5%	-11
CNc1c(C(=O)O)ccc2c1C(=O)c1ccccc1C2=O	-11%	0	-4%	-15
O=[N+]([O-])c1ccc(N=Nc2ccc(O)cc2O)cc1	-10%	5	-7%	4
O=[N+]([O-])c1ccccc1/C=C\C=N\N1CCN(c2ccccc2)CC1	4%	-23	5%	-66*
Nc1ccc(CC(N)c2csc(Nc3cc(Oc4ccccc4)ncn3)n2)cc1 (centres undefined)	.	?	-5%	?
Cn1c2ccccc2c2cc(/C=N/NC(=O)c3cc(O)ccc3O)ccc21	8%	?	7%	-69*
